The record followed here is PubChem BioAssay (Tox21).

Where “and” joins values, the source holds several entries; their conditions need not be identical. Equal entries are not always repeated. Inconclusive results are not listed. More than one record can exist for a structure, and the calls need not agree. Calls of active or inactive are those of the source. Unless noted, the call rests on the fitted dose curve; in most records, active means well fitted curve in the direction sought with a large enough effect in the repeat runs; inconclusive means weak or mixed curves; inactive means no such curve, though single readings can be large; an effect the other way counts as inactive or inconclusive.

A short description of experiment [1]: qHTS assay to test for compound auto fluorescence at 535 nm (green) in HEK293 cells (AID 720680). In general terms: Quantitative high-throughput screening tests each substance at several concentrations.
Experiment [2] is described as follows: qHTS assay to test for compound auto fluorescence at 460 nm (blue) in HEK293 cell free culture (AID 720681). Further: potency means the concentration at half of the fitted maximal effect. The method, boiled down: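 Blue fluorescence (Ex 405/Em 460 nm, triamterene-equivalent) was read immediately after pin transfer of compound or DMSO into medium (DMEM, 10% FBS) without cells.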
Experiment [3] in a line: qHTS assay to test for compound auto fluorescence at 590 nm (red) in HEK293 cell free culture (AID 720683). The gist of the method: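 Red-channel autofluorescence of compounds in culture medium (DMEM, 10% FBS), no cells, measured at 540/590 nm. Rose Bengal sodium is the reference fluorophore for equivalence.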
A short description of experiment [4]: qHTS assay to test for compound auto fluorescence at 590 nm (red) in HepG2 cell free culture (AID 720684). The method, boiled down:
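No cells present: MEM + 10% FBS only. Compound pinned in, red label read (540/590 nm). Activity = fluorescence equivalent to Rose Bengal sodium.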

Experiment [5] can be described thus: qHTS assay to test for compound auto fluorescence at 460 nm (blue) in HepG2 cell free culture (AID 720685). Further: potency means the concentration at half of the fitted maximal effect. The method, boiled down:
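Cell-free plates of MEM plus 10% FBS received 23 nL compound or DMSO vehicle; blue-channel (405/460 nm) intensity scored against triamterene as reference fluorophore.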

Experiment [6] is described as follows: qHTS assay to test for compound auto fluorescence at 535 nm (green) in HepG2 cell free culture (AID 720686).
Experiment [7] is described as follows: qHTS assay to test for compound auto fluorescence at 460 nm (blue) in HepG2 cells (AID 720687). Further: potency means the concentration at half of the fitted maximal effect. The gist of the method: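 Blue-channel autofluorescence (Ex/Em 405/460 nm, triamterene-equivalent) was measured after 1 hr compound exposure at 37 C, 5% CO2. Cells were HepG2, plated overnight at 37 C in MEM plus 10% FBS.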
Experiment [8] has as its target Glucocorticoid receptor (Homo sapiens) (UniProt P04150). In words: qHTS assay to identify small molecule agonists of the glucocorticoid receptor (GR) signaling pathway (AID 720691; active means well fitted activation curve with a large enough effect in the signal ratio in the repeat runs, not every such curve was filed as active; the % refers to the signal ratio). The gist of the method: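 HeLa GR-bla reporter line; cells pre-incubated 4 h, compound in DMSO 18 h at 37 C; LiveBLAzer B/G FRET substrate 2 h RT; fluorescence intensity read-out.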
Experiment [9] shares this target. In words: qHTS assay to identify small molecule antagonists of the glucocorticoid receptor (GR) signaling pathway (AID 720692; active means well fitted inhibition curve with a large enough effect in the signal ratio in the repeat runs, not every such curve was filed as active; the % refers to the signal ratio). The method, boiled down: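 Read-out: beta-lactamase FRET substrate fluorescence, 2 h at room temperature, in HeLa cells stably carrying a GRE-driven bla reporter. Compounds were co-incubated with 5 nM dexamethasone agonist (final) for 18 h at 37 C.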

Experiment [10] in a line: qHTS assay to identify small molecule antagonists of the glucocorticoid receptor (GR) signaling pathway - cell viability counter screen (AID 720693). Further: nearly all actives have a fitted effect of over 55% in size. Further: potency means the concentration at half of the fitted maximal effect.
The nature of experiment [11]: qHTS assay for identifying genotoxic compounds that show differential cytotoxicity against isogenic chicken DT40 cell lines with known DNA damage response pathways - Rev3 mutant cell line (AID 743014). Further: nearly all actives have a fitted effect of over 55% in size. Further: potency means the concentration at half of the fitted maximal effect.
Experiment [12] in a line: qHTS assay for identifying genotoxic compounds that show differential cytotoxicity against isogenic chicken DT40 cell lines with known DNA damage response pathways - Rad54/Ku70 mutant cell line (AID 743015). Further: nearly all actives have a fitted effect of over 60% in size. Further: potency means the concentration at half of the fitted maximal effect.
A short description of experiment [13]: qHTS assay to identify small molecule antagonists of the androgen receptor (AR) signaling pathway - cell viability counter screen (AID 743033; further: nearly all actives have a fitted effect of over 45% in size; further: potency means the concentration at half of the fitted maximal effect).
A short description of experiment [14]: qHTS assay to identify small molecule antagonists of the androgen receptor (AR) signaling pathway using the MDA cell line - cell viability counter screen (AID 743041; further: nearly all actives have a fitted effect of over 45% in size; further: potency means the concentration at half of the fitted maximal effect). The gist of the method: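 Using the breast carcinoma line MDA-kb2 AR-luc, test chemicals were co-incubated with R1881 for 16 h; CellTiter-Fluor reagent, added at 15.5 h, provided a fluorescence measure of live cells.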

Experiment [15] in a line: qHTS assay for identifying genotoxic compounds that show differential cytotoxicity against isogenic chicken DT40 cell lines with known DNA damage response pathways - wild type cell line (AID 743012). Further: nearly all actives have a fitted effect of over 60% in size. Further: potency means the concentration at half of the fitted maximal effect. The gist of the method:
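CellTiter-Glo luminescence readout of viability in wild type DT40 cells after 40 h compound exposure at 37 C/5% CO2; 300 cells/well; reagent incubated 30 min at room temperature before reading.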

Experiment [16] can be described thus: qHTS assay to identify small molecule antagonists of the thyroid receptor (TR) signaling pathway - cell viability counter screen (AID 743064). Further: nearly all actives have a fitted effect of over 50% in size. Further: potency means the concentration at half of the fitted maximal effect. The gist of the method: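 Rat GH3 pituitary tumor cells stably expressing two TR response elements driving luciferase were plated, rested 4 h, then dosed with library compounds and T3 (1 nM final). After 23.5 h at 37 °C, CellTiter-Fluor was added for 30 min and fluorescence recorded.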

For experiment [17], the target named is Androgen receptor (Homo sapiens) (UniProt P10275). In words: qHTS assay to identify small molecule antagonists of the androgen receptor (AR) signaling pathway using the MDA cell line (AID 743042; further: nearly all actives have a fitted effect of over 55% in size; further: potency means the concentration at half of the fitted maximal effect). The gist of the method: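 Antagonist mode: compounds plus R1881 agonist added to MDA-kb2 AR-luc cells, incubated 16 h at 37C. Luciferase reporter luminescence quantified, with multiplexed CellTiter-Fluor readout for cell viability.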
Chain of Androgen receptor (Homo sapiens) (P10275 whole entry, looked up): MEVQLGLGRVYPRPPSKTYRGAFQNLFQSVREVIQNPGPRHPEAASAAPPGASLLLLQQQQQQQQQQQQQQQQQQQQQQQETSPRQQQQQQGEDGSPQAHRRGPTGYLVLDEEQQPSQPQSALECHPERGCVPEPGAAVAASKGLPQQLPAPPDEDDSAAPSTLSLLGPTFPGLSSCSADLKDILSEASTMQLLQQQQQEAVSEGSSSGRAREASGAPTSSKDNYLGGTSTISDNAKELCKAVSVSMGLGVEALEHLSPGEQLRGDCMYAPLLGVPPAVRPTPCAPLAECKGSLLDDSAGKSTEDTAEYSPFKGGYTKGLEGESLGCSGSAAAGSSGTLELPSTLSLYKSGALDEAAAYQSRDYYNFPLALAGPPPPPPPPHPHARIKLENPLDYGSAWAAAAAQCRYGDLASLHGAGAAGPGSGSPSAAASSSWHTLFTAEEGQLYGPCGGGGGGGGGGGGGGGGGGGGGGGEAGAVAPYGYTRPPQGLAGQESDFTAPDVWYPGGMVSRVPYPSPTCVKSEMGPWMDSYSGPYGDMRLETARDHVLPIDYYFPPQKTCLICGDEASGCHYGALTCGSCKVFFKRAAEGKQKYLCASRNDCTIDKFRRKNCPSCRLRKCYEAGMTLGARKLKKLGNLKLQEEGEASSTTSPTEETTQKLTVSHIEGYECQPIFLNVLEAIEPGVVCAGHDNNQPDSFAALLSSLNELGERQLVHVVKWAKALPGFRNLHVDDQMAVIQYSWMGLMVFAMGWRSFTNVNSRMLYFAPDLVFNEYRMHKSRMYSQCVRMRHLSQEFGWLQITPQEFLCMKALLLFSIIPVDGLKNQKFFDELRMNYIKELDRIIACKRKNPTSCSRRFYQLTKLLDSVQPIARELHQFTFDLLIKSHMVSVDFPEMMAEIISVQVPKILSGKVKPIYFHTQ

The target is the same in experiment [18]. In words: qHTS assay to identify small molecule antagonists of the androgen receptor (AR) signaling pathway (AID 743035; active means well fitted inhibition curve with a large enough effect in the signal ratio in the repeat runs, not every such curve was filed as active; the % refers to the signal ratio). The method, boiled down: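 AR-bla HEK293 reporter cells; 4 h settle at 37C/5% CO2; compound + R1881 agonist, 16 h at 37C; LiveBLAzer B/G FRET substrate 2 h RT; fluorescence intensity read. qHTS format.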
For experiment [19] the target is unchanged. In words: qHTS assay to identify small molecule agonists of the androgen receptor (AR) signaling pathway (AID 743036; active means well fitted activation curve with a large enough effect in the signal ratio in the repeat runs, with a control signal flat, not every such curve was filed as active; the % refers to the signal ratio). The gist of the method: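 Quantitative HTS of the Tox21 10K library in HEK293 cells bearing a stably integrated UAS-controlled beta-lactamase reporter. Compound exposure lasted 16 h at 37C. Reporter activity was detected by FRET substrate fluorescence after 2 h at room temperature.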
Tags describe the fitted curve by direction and shape or compound fluorescence and quenching.

Chain of Glucocorticoid receptor (Homo sapiens) (P04150 whole entry, looked up): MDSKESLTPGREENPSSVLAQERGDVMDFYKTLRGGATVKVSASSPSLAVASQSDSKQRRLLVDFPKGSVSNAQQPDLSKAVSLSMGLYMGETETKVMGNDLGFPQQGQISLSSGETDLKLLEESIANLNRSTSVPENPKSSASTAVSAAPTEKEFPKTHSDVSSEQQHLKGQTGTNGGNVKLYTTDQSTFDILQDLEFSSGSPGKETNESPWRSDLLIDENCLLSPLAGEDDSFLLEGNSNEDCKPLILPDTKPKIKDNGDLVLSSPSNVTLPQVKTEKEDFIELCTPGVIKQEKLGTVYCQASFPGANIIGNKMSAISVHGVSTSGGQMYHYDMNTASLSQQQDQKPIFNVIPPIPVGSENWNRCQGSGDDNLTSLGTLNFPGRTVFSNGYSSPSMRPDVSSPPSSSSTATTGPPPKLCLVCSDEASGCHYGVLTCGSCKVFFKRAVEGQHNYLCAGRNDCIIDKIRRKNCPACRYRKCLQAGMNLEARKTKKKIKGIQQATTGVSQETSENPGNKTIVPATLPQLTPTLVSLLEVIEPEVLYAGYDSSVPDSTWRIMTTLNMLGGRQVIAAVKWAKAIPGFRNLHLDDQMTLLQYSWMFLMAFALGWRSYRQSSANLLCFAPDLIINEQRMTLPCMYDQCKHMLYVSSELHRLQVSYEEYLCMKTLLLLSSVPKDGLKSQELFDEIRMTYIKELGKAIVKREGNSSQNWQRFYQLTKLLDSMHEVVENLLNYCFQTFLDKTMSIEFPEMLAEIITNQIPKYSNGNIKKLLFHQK

Regarding `NC(=Nc1ccccc1)Nc1ccccc1`, the Potency result in experiment [1], in [2], in experiment [5], in [6], in [7] and in experiment [8] was “inactive” throughout. For the same compound, the Potency entry in experiment [9], in experiment [10], in [13] and in experiment [14] was “inactive” each time. Also, the result in experiment [3] and in experiment [4] was inactive. Moreover, the Potency result in [11] was “inactive and 42 µM (active)”; in experiment [12], “inactive and 61.1 µM (active)”.
For `CCC(CO)(CO)COCC(CC)(CO)CO`, the Potency entry in experiment [1], in [2], in [5], in experiment [6], in experiment [8] and in experiment [10] was “inactive” each time. The Potency result in experiment [15], in experiment [12], in [13] and in experiment [16] was “inactive” in each case. For the same compound, the compound was called inactive in experiment [3] and in [4].
Turning to `Nc1cc(S(=O)(=O)O)cc2cc(S(=O)(=O)O)cc(O)c12`, the Potency result in [1], in experiment [5], in [6], in experiment [7], in [8] and in experiment [9] was “inactive” throughout. The Potency result in [10], in experiment [15], in experiment [13], in [14] and in experiment [16] was “inactive” in each case. Moreover, the call in experiment [3] and in experiment [4] was inactive. Also, the Potency result in experiment [12] is “inactive and 61.1 µM (active)”.
Turning to `CC(C)(C)NC(=O)[C@@H]1CN(Cc2cccnc2)CCN1C[C@@H](O)C[C@@H](Cc1ccccc1)C(=O)N[C@H]1c2ccccc2C[C@H]1O`, the Potency entry in experiment [1], in experiment [2], in experiment [5], in experiment [7], in [8] and in [9] was “inactive” throughout. For the same compound, the Potency entry in [10], in experiment [13], in experiment [14] and in experiment [16] was “inactive” each time. For the same compound, the compound was called inactive in [3] and in experiment [4]. In addition, the Potency in experiment [15] is 23.7 µM (active) and inactive; in experiment [12], 18.8 µM (active).
Consider `CCN1CCCC1CNC(=O)c1cc(S(=O)(=O)CC)c(N)cc1OC` (stereo unspecified), for which the Potency entry in [1], in [2], in experiment [5], in experiment [6], in [8] and in [9] was “inactive” in each case. Moreover, the Potency result in [10], in experiment [15], in experiment [12], in experiment [13], in experiment [14] and in [16] was “inactive” throughout. Besides, the result in experiment [3] and in experiment [4] was inactive.
Turning to `CC[C@@H](N)CO`, the Potency result in experiment [1], in [2], in [5], in experiment [6], in experiment [7] and in experiment [15] was “inactive” throughout. The Potency result in [11], in experiment [12], in experiment [13] and in [14] was “inactive” each time. Besides, the result in [3] and in experiment [4] was inactive.
For `CCCCCCCCCCCCCC[P+](CCCC)(CCCC)CCCC`, the Potency result in experiment [1], in [2], in [5], in [6] and in experiment [7] was “inactive” each time. Moreover, the outcome in experiment [3] and in experiment [4] was inactive. For the same compound, the Potency was 9.72 µM (active) and 4.9 µM (active) in experiment [10]; 192 nM (active) and 86.3 nM (active) in experiment [15]; 85.8 nM (active) and 61.1 nM (active) in [11]; 76.5 nM (active) and 54.5 nM (active) in experiment [12]; 866 nM (active) and 977 nM (active) in [13]; 21.6 µM (active) and 6.11 µM (active) in experiment [14]. For the same compound, the Potency is 2.16 µM (active) and 1.54 µM (active) in experiment [17]; 2.16 µM (active) and 2.17 µM (active) in [16].
Regarding `CCCC(=O)c1ccccc1`, the Potency result in [1], in experiment [2], in experiment [5], in experiment [6], in experiment [7] and in experiment [8] was “inactive” in each case. The Potency entry in experiment [9], in experiment [10], in experiment [12], in experiment [13], in [18] and in experiment [14] was “inactive” in each case. The Potency entry in experiment [17] and in experiment [16] was “inactive” in each case. The outcome in [3] and in experiment [4] was inactive.
Regarding `BrC1CCC(Br)C(Br)CCC(Br)C(Br)CCC1Br` (stereo unspecified), the Potency result in [1], in experiment [2], in experiment [5], in experiment [7], in experiment [18] and in experiment [19] was “inactive” each time. Besides, the Potency entry in experiment [17] was “inactive”. Further, the compound was classed as inactive in experiment [3] and in experiment [4]. The Potency in experiment [15] was 46.1 µM (active); in experiment [11], “inactive and 41.1 µM (active)”; in experiment [12], “inactive and 25.9 µM (active)”; in experiment [13], 46.5 µM (active); in experiment [16], 5.43 µM (active) and 20.6 µM (active).
Take `CCN(CC)c1ccc2c(C)cc(=O)oc2c1`: the Potency result in experiment [1], in experiment [10] and in experiment [13] was “inactive” throughout. The Potency in experiment [2] is 39.8 µM (active); in [5], 35.5 µM [fluorescent] (active) and 39.8 µM [fluorescent] (active); in experiment [7], 39.8 µM [fluorescent] (active); in [15], 30.9 µM (active) and inactive; in experiment [12] it was 61.6 µM (active). The call in [3] and in experiment [4] was inactive.
Take `CC(C)(c1ccccc1)c1ccc(Nc2ccc(C(C)(C)c3ccccc3)cc2)cc1`: the Potency entry in [1], in [2], in [5], in experiment [7], in experiment [10] and in experiment [13] was “inactive” in each case. Also, the Potency entry in experiment [16] is “inactive”. Besides, the outcome in experiment [3] and in experiment [4] was inactive. Further, the Potency result was “inactive and 54.5 µM (active)” in experiment [15]; “inactive and 61.1 µM (active)” in [12].
In the case of `CC(COc1ccccc1)N(CCCl)Cc1ccccc1` (stereo unspecified), the Potency entry in [1], in experiment [2], in experiment [5], in experiment [6], in [8] and in experiment [10] was “inactive” in each case. For the same compound, the Potency entry in [13] is “inactive”. The outcome in experiment [3] and in [4] was inactive. The Potency in [15] is 21.1 µM (active) and 27.3 µM (active); in [11], 13.3 µM (active) and 34.7 µM (active) and 5.45 µM (active); in [12], 23.7 µM (active) and 15.4 µM (active).
Turning to `CC(=O)CC(=O)Nc1ccc2[nH]c(=O)[nH]c2c1`, the Potency result in [1], in experiment [2], in experiment [5], in experiment [6], in [7] and in [10] was “inactive” in each case. Also, the Potency entry in experiment [15], in experiment [11], in experiment [12], in [13] and in experiment [14] was “inactive” throughout. Moreover, the compound was called inactive in experiment [3] and in [4].
